PubChem BioAssay (Tox21)
Records with an inconclusive call do not appear. Active and inactive are the calls of the source. Unless noted, the call rests on the fitted dose curve; in most records, active means well fitted curve in the direction sought with a large enough effect in the repeat runs; inconclusive means weak or mixed curves; inactive means no such curve, though single readings can be large; an effect the other way counts as inactive or inconclusive.

Legend:
[1] = qHTS assay to identify small molecule agonists of H2AX (AID 1224845; active means well fitted activation curve with a large enough effect in the signal ratio in the repeat runs, not every such curve was filed as active; the % refers to the signal ratio)
Procedure, shortened: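 Wild-type CHO-K1 cells, plated overnight, exposed 3hr at 37C to 15 concentrations (0.76% DMSO final). Lysed, then HTRF anti-pH2AX (S139) cryptate and anti-H2AX-d2 antibodies, 24 hr room temperature; 665/620 nm emission read.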

[2] = qHTS assay to identify small molecule agonists of the hypoxia (HIF-1) signaling pathway (AID 1224846; active means well fitted activation curve with a large enough effect in the signal ratio in the repeat runs, not every such curve was filed as active; the % refers to the signal ratio)
Procedure, shortened: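 ME-180 HRE-bla reporter cells; compounds in DMSO, 17 h at 37C; read-out beta-lactamase via CCF4-AM FRET.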

[3] = qHTS assay to identify small molecule agonists of H2AX - cell viability counter screen (AID 1224847; calls by dose curve; further: top concentration of the series differs between compounds; nearly all actives have a fitted effect of over 30% in size)
Procedure, shortened: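 For this counter screen, overnight-attached CHO-K1 cells received test compounds (15 concentrations, 0.76% DMSO final); 3 hr later at 37C, CellTiter-Glo reagent was added and luminescence recorded after 30 min at room temperature.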

[4] = qHTS assay to identify small molecule antagonists of the estrogen related receptor (ERR) signaling pathway from Tox21 library (AID 1224848); further: nearly all actives have a fitted effect of over 50% in size
Procedure, shortened: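 Compounds dissolved in DMSO are pin-transferred onto ERR reporter cells (2,000 per well) that have settled for 6 h at 37 C. Plates then incubate 18 h at 37 C before ONE-Glo luciferase reagent and a luminescence read 30 min later.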

[5] = qHTS assay to identify small molecule agonists of the estrogen related receptor (ERR) signaling pathway from Tox21 library (AID 1224849; calls by dose curve; further: nearly all actives have a fitted effect of over 15% in size); conditions: ERR reporter cell line, ONE-Glo luciferase, 18 h
Procedure, shortened: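 Luciferase activity in ERR pathway reporter cells served as the agonist readout; exposure lasted 18 h at 37 C, with ONE-Glo detection after 30 min at room temperature.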

[6] = qHTS RealTime-Glo MT Cell Viability Assay in HepG2 cells - 24 hour (AID 1224867); further: nearly all actives have a fitted effect of over 50% in size
Procedure, shortened: (§1)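 Real-time, nonlytic viability: 600 HepG2 cells/well mixed with NanoLuc enzyme plus prosubstrate; 5 h settle, compound (DMSO) added by pintool; luminescence monitored over 40 h at 37 C.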

[7] = qHTS RealTime-Glo MT Cell Viability Assay in HEK293 cells - 32 hour (AID 1224868); further: top concentration of the series differs between compounds; nearly all actives have a fitted effect of over 50% in size
Procedure, shortened: (§2)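 Cells + reagent dispensed (600 cells/well, HEK293) → 5 h at 37 C/5% CO2 → 23 nL compound in DMSO pinned → 40 h at 37 C → luminescence read at 0, 8, 16, 24, 32, 40 h.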

[8] = A CellTox Green Cytotoxicity Assay to monitor cytotoxicity in HEK293 cells - 0 hour (AID 1224869); further: nearly all actives have a fitted effect of over 50% in size
Procedure, shortened: (§3)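 Real-time, in one plate: 600 HEK293 cells/well with dead-cell DNA dye, pinned compound after 5 h, 37 C incubation over 40 h; viable cells give no appreciable fluorescence.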

[9] = qHTS RealTime-Glo MT Cell Viability Assay in HepG2 cells - 40 hour (AID 1224870); further: nearly all actives have a fitted effect of over 50% in size
Procedure, shortened: (§4)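 HepG2 cells (600/well) mixed with RealTime-Glo MT reagent, settled 5 h at 37 C/5% CO2 before compound addition. Nonlytic NanoLuc luminescence from viable-cell prosubstrate reduction read repeatedly during 40 h treatment at 37 C.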

[10] = A CellTox Green Cytotoxicity Assay to monitor cytotoxicity in HEK293 cells - 40 hour (AID 1224871); further: nearly all actives have a fitted effect of over 45% in size
Procedure, shortened: as §3

[11] = qHTS RealTime-Glo MT Cell Viability Assay in HEK293 cells - 16 hour (AID 1224872)
Procedure, shortened: as §2

[12] = qHTS RealTime-Glo MT Cell Viability Assay in HepG2 cells - 8 hour (AID 1224873); further: nearly all actives have a fitted effect of over 55% in size
Procedure, shortened: as §4

[13] = qHTS RealTime-Glo MT Cell Viability Assay in HEK293 cells - 40 hour (AID 1224874); conditions: RealTime-Glo luminescence; max response: stronger effect = lower value; further: nearly all actives have a fitted effect of over 50% in size
Procedure, shortened: (§5)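 Kinetic, non-lysing viability readout. Seed HEK293 (600/well) with reagent, incubate 5 h at 37 C/5% CO2, pin 23 nL compound in DMSO, incubate at 37 C, read luminescence at 0, 8, 16, 24, 32, 40 h.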

[14] = A CellTox Green Cytotoxicity Assay to monitor cytotoxicity in HEK293 cells - 24 hour (AID 1224875); further: nearly all actives have a fitted effect of over 45% in size
Procedure, shortened: as §3

[15] = A CellTox Green Cytotoxicity Assay to monitor cytotoxicity in HepG2 cells - 16 hour (AID 1224876); further: nearly all actives have a fitted effect of over 45% in size
Procedure, shortened: (§6)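 Cytotoxicity was tracked as dead-cell DNA fluorescence in HepG2 cells treated with test compounds at 37 C; each time-point value comes from one kinetic series spanning 0, 8, 16, 24, 32 and 40 h.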

[16] = qHTS RealTime-Glo MT Cell Viability Assay in HepG2 cells - 32 hour (AID 1224877); further: nearly all actives have a fitted effect of over 55% in size
Procedure, shortened: as §1

[17] = A CellTox Green Cytotoxicity Assay to monitor cytotoxicity in HepG2 cells - 24 hour (AID 1224878); further: nearly all actives have a fitted effect of over 45% in size
Procedure, shortened: as §6

[18] = A CellTox Green Cytotoxicity Assay to monitor cytotoxicity in HepG2 cells - 40 hour (AID 1224879); further: nearly all actives have a fitted effect of over 40% in size
Procedure, shortened: as §6

[19] = qHTS RealTime-Glo MT Cell Viability Assay in HEK293 cells - 0 hour (AID 1224880)
Procedure, shortened: as §5

[20] = A CellTox Green Cytotoxicity Assay to monitor cytotoxicity in HEK293 cells - 32 hour (AID 1224881); further: nearly all actives have a fitted effect of over 40% in size
Procedure, shortened: as §3
On the % scale 0 is the no-effect control and ±100 the full control effect.

CO[Si](OC)(OC)c1ccccc1
inactive: Potency [1] | Potency [2] | Potency [3] | Potency [4] | activity change, positive = activation ([5]; at 92.4 µM (top of the series)) 18% | Potency [6] | Potency [7] | Potency [8] | Potency [9] | Potency [10] | Potency [11] | Potency [12] | max response [13] 0.242% | Potency [14] | Potency [15] | Potency [16] | Potency [17] | Potency [18] | Potency [19] | Potency [20]

C[N+]1([O-])CCOCC1
inactive: Potency [1] | Potency [2] | Potency [3] | Potency [4] | activity change, positive = activation ([5]; at 92.4 µM (top of the series)) -0.0985% | Potency [6] | Potency [7] | Potency [8] | Potency [9] | Potency [10] | Potency [11] | max response [13] 0.178% | Potency [14] | Potency [15] | Potency [16] | Potency [17] | Potency [18] | Potency [19] | Potency [20]

CCN(CC)C(=O)Nc1ccc(OCC(O)CNC(C)(C)C)c(C(C)=O)c1 (stereo not drawn)
inactive: Potency [1] | Potency [2] | Potency [3] | Potency [4] | activity change, positive = activation ([5]; at 42.5 µM (top of the series)) -6.6% | Potency [6] | Potency [7] | Potency [8] | Potency [9] | Potency [10] | Potency [11] | Potency [12] | max response [13] 1.66% | Potency [14] | Potency [15] | Potency [17] | Potency [19] | Potency [20]

CC(C)(C)c1ccccc1
inactive: Potency [1] | Potency [2] | Potency [3] | Potency [4] | activity change, positive = activation ([5]; at 92.4 µM (top of the series)) 0.862% | Potency [6] | Potency [8] | Potency [9] | Potency [10] | Potency [11] | max response [13] 0.372% | Potency [14] | Potency [15] | Potency [17] | Potency [18] | Potency [19] | Potency [20]

CCOC(=O)C(C)C(C)=O (stereo not drawn)
inactive: Potency [1] | Potency [2] | Potency [3] | Potency [4] | activity change, positive = activation ([5]; at 92.4 µM (top of the series)) 5% | Potency [6] | Potency [7] | Potency [8] | Potency [9] | Potency [10] | Potency [11] | max response [13] -0.314% | Potency [14] | Potency [15] | Potency [16] | Potency [17] | Potency [18] | Potency [19] | Potency [20]

Cc1cccc([N+](=O)[O-])c1C(=O)O
inactive: Potency [1] | Potency [2] | Potency [3] | Potency [4] | activity change, positive = activation ([5]; at 92.4 µM (top of the series)) 4.9% | Potency [6] | Potency [7] | Potency [8] | Potency [9] | Potency [10] | Potency [11] | Potency [12] | max response [13] -0.164% | Potency [14] | Potency [15] | Potency [16] | Potency [17] | Potency [19] | Potency [20]

COc1ccc(Cc2cnc(N)nc2N)cc1OC
inactive: Potency [1] | Potency [2] | Potency [3] | Potency [4] | activity change, positive = activation ([5]; at 42.5 µM (top of the series)) 4.01% | Potency [7] | Potency [8] | Potency [9] | Potency [10] | Potency [11] | max response [13] 0.446% | Potency [14] | Potency [15] | Potency [16] | Potency [17] | Potency [19] | Potency [20]

CC1=C(C=O)C(C)(C)CC=C1
inactive: Potency [1] | Potency [2] | Potency [3] | Potency [4] | Potency [6] | Potency [7] | Potency [8] | Potency [9] | Potency [10] | Potency [11] | Potency [12] | max response [13] -1.02% | Potency [14] | Potency [15] | Potency [16] | Potency [17] | Potency [18] | Potency [19] | Potency [20]

CC[C@@H](N)CO
inactive: Potency [1] | Potency [2] | Potency [3] | Potency [4] | activity change, positive = activation ([5]; at 92.4 µM (top of the series)) -0.0387% | Potency [7] | Potency [8] | Potency [9] | Potency [10] | Potency [11] | Potency [12] | max response [13] -8.2% | Potency [14] | Potency [15] | Potency [17] | Potency [18] | Potency [19] | Potency [20]

COC(c1ccccc1)(c1ccccc1)[C@H](Oc1nc(C)cc(C)n1)C(=O)O
inactive: Potency [1] | Potency [2] | Potency [3] | Potency [4] | activity change, positive = activation ([5]; at 42.5 µM (top of the series)) 0.278% | Potency [7] | Potency [8] | Potency [9] | Potency [10] | Potency [11] | Potency [12] | max response [13] -3.67% | Potency [14] | Potency [15] | Potency [16] | Potency [17] | Potency [18] | Potency [19] | Potency [20]

CCCCC/C=C/CC1CC(=O)OC1=O (stereo not drawn)
inactive: Potency [1] | Potency [2] | Potency [3] | Potency [4] | activity change, positive = activation ([5]; at 92.4 µM (top of the series)) 5.46% | Potency [6] | Potency [8] | Potency [9] | Potency [10] | Potency [11] | max response [13] 1.06% | Potency [14] | Potency [15] | Potency [17] | Potency [19] | Potency [20]

CC(C)CCOCc1ccccc1
inactive: Potency [1] | Potency [2] | Potency [3] | Potency [4] | activity change, positive = activation ([5]; at 92.4 µM (top of the series)) 4.72% | Potency [7] | Potency [8] | Potency [9] | Potency [10] | Potency [11] | max response [13] 2.97% | Potency [14] | Potency [15] | Potency [16] | Potency [17] | Potency [18] | Potency [19] | Potency [20]

O=C(O)Cn1cnnn1
inactive: Potency [1] | Potency [2] | Potency [3] | Potency [4] | activity change, positive = activation ([5]; at 42.5 µM (top of the series)) 4% | Potency [6] | Potency [7] | Potency [8] | Potency [9] | Potency [10] | Potency [11] | Potency [12] | max response [13] 0.0865% | Potency [14] | Potency [15] | Potency [17] | Potency [18] | Potency [19] | Potency [20]
